# Assay results published in PubChem BioAssay.
# Some of the results follow. The source made the active and inactive calls.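 How the source made its calls, unless noted: active means membrane potential signal drops by more than 5 SD from the mean control signal, in both duplicate plates; inactive means the rest.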
# Assay: nonspecific voltage dye response without TRPC6 – cell-based, parental HEK293, counter-screen for TRPC6 modulator project, confirmation (AID 488924;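 active means membrane potential signal moves up or down beyond 5 SD from buffer-only wells, on both duplicate plates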)
# Conditions: parental HEK293, membrane potential dye fluorescence; at 10 µM
Compound,membrane potential signal change,outcome
OCCC1CN(Cc2ccc3nsnc3c2)CCN1C1CCCCC1 (stereo not given),109% (active),–
Cc1cccc(-[n+]2c(-c3cccc(Br)c3)[nH]c3nc4ccccc4nc32)c1,–,inactive
N=c1c2c3c(sc2ncn1CCCN1CCOCC1)CCCCC3,–,inactive
O=C1CN(C(=O)c2ccccc2F)C(c2ccc(F)cc2)c2cc(F)ccc2N1 (stereo not given),106% (active),–
Nc1ccc(C(=O)N2CCN(S(=O)(=O)c3ccc(Cl)cc3)CC2)cc1[N+](=O)[O-],–,inactive
COC(=O)c1c(NC(=O)c2ccc(S(=O)(=O)N3CCOCC3)cc2)sc2c1CCN(C(C)C)C2,-96% (active),–
CCOc1nc(NCCN2CCOCC2)nc(Nc2ccc(C)cc2)n1,98% (active),–
Cc1cccc(NC(=S)NCCN(C2CCCCC2)C2CCCC2)c1,129% (active),–
COc1ccc(Cl)cc1NC(=O)CCS(=O)(=O)c1cc2c(cc1C)NC(=O)CO2,–,inactive
CCN1CCN(c2ccc([N+](=O)[O-])cc2C(=O)c2ccc(Cl)cc2)CC1,150% (active),–
N=c1c2c3c(sc2nc2n1CCCCC2)CCCC3,-118% (active),–
Cc1nc(C(=O)NCc2ccccc2)sc1C1(C)CC(c2cccnc2)=NO1 (stereo not given),–,inactive
CC(C)c1ccc(NC(=O)Cn2ncc3ccccc32)cc1,–,inactive
Cc1nc(N=C(N)N)nc2c(C)cccc12,-235% (active),–
CCCCN(CCCC)CC(O)Cn1c2ccccc2c(=O)c2ccccc21 (stereo not given),–,inactive
Nc1c(C(=O)c2cccs2)sc2nsc(SCCN3CCCCC3)c12,238% (active),–
Clc1ccc(-n2nnnc2-c2cnc(-c3ccccn3)nc2-c2cccs2)cc1,133% (active),–
CCc1ccc(-c2cc(C(=O)NN3CCN(C)CC3)c3ccccc3n2)cc1,–,inactive
C/C(=N\Nc1nc2ccccc2[nH]1)c1cccs1,-108% (active),–
COc1ccc(-c2nnc(NC(=O)CS(=O)(=O)c3ccc(Cl)cc3)o2)c(OC)c1,86% (active),–

Compound,membrane potential signal change,outcome
CCCN(CCc1ccccc1)C1CCc2c(O)cccc2C1 (stereo not given),202% (active),–
CCN1CCN(c2nc(Nc3cc(OC)ccc3OC)nc(Nc3cc(OC)ccc3OC)n2)CC1,–,inactive
COc1ccc(Br)cc1/C=N/n1c(C)nnc1C,–,inactive
CN1CCN(C(=O)N2c3ccccc3CCc3ccccc32)CC1,–,inactive
CC(C)C(c1nnnn1CCc1ccccc1)N1CCN(C(=O)c2ccco2)CC1 (stereo not given),153% (active),–
O=C(c1ccc(-n2cnnn2)cc1)N1CCN(C(c2ccccc2)c2ccccc2)CC1,251% (active),–
COC(=O)c1ccccc1NC(=O)C1CCN(S(=O)(=O)c2cc(OC)ccc2OC)CC1,–,inactive
CCOc1ccc(/C(O)=C2/C(=O)C(=O)N(Cc3cccnc3)C2c2ccc(N(C)C)cc2)c(C)c1 (stereo not given),–,inactive
CSCCC(NC(=O)c1ccc(=O)n(C)n1)c1nc2ccccc2[nH]1 (stereo not given),–,inactive
COc1cc(CNCCN(C)C)ccc1OCc1c(F)cccc1Cl,142% (active),–
CCCc1cc(=O)oc2c(C)c(O)c(CN3CCCCC3)cc12,–,inactive
CN1CCN(c2ccc([N+](=O)[O-])c(Sc3nc4ccccc4[nH]3)c2)CC1,-66.5% (active),–
N=c1n(CCc2ccccc2)c2ccccc2n1Cc1ccccc1F,129% (active),–
CN(C)c1ccc(/C=C2\NC(=S)N(Cc3ccccc3)C2=O)cc1,267% (active),–
Cc1c(CCOC(=O)CC23CC4CC(CC(C)(C4)C2)C3)sc[n+]1Cc1ccc([N+](=O)[O-])cc1,-103% (active),–
CCCCc1nc(NCCN)c(C#N)c2c1CSC(C)(C)C2,–,inactive
CCOC(=O)c1sc2nc(CSCC(=O)OCc3ccc(C(=O)OC)o3)[nH]c(=O)c2c1C,148% (active),–
O=[N+]([O-])c1ccccc1Nc1ccc(O)cc1,-186% (active),–
CC(=O)c1cc(NC(=O)c2ccccc2)c(=O)oc1/C=C/N(C)C,868% (active),–
CCC(C)NCCOCCOc1ccc(Br)cc1C (stereo not given),94% (active),–

# Assay: membrane potential response modulators in host HEK293 cells – cell-based, second counter-screen, parental HEK293, membrane potential dye, counter-screen for TRPC6 modulator project, confirmation (AID 488926);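 on inhibition: plate controls were acetylcholine ECmax control wells for no effect and buffer only wells for full effect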
# Conditions: parental HEK293, membrane potential dye fluorescence, at 10 µM, after compound, maximal acetylcholine stimulation; active compounds read high
Compound,outcome,inhibition
OCCC1CN(Cc2ccc3nsnc3c2)CCN1C1CCCCC1 (stereo not given),inactive,–
Cc1cccc(-[n+]2c(-c3cccc(Br)c3)[nH]c3nc4ccccc4nc32)c1,inactive,–
N=c1c2c3c(sc2ncn1CCCN1CCOCC1)CCCCC3,inactive,–
O=C1CN(C(=O)c2ccccc2F)C(c2ccc(F)cc2)c2cc(F)ccc2N1 (stereo not given),inactive,–
Nc1ccc(C(=O)N2CCN(S(=O)(=O)c3ccc(Cl)cc3)CC2)cc1[N+](=O)[O-],inactive,–
COC(=O)c1c(NC(=O)c2ccc(S(=O)(=O)N3CCOCC3)cc2)sc2c1CCN(C(C)C)C2,inactive,–
CCOc1nc(NCCN2CCOCC2)nc(Nc2ccc(C)cc2)n1,inactive,–
Cc1cccc(NC(=S)NCCN(C2CCCCC2)C2CCCC2)c1,inactive,–
COc1ccc(Cl)cc1NC(=O)CCS(=O)(=O)c1cc2c(cc1C)NC(=O)CO2,inactive,–
CCN1CCN(c2ccc([N+](=O)[O-])cc2C(=O)c2ccc(Cl)cc2)CC1,inactive,–
N=c1c2c3c(sc2nc2n1CCCCC2)CCCC3,inactive,–
Cc1nc(C(=O)NCc2ccccc2)sc1C1(C)CC(c2cccnc2)=NO1 (stereo not given),–,97.5% (active)
CC(C)c1ccc(NC(=O)Cn2ncc3ccccc32)cc1,inactive,–
Cc1nc(N=C(N)N)nc2c(C)cccc12,–,76.5% (active)
CCCCN(CCCC)CC(O)Cn1c2ccccc2c(=O)c2ccccc21 (stereo not given),inactive,–
Nc1c(C(=O)c2cccs2)sc2nsc(SCCN3CCCCC3)c12,inactive,–
Clc1ccc(-n2nnnc2-c2cnc(-c3ccccn3)nc2-c2cccs2)cc1,inactive,–
CCc1ccc(-c2cc(C(=O)NN3CCN(C)CC3)c3ccccc3n2)cc1,inactive,–
C/C(=N\Nc1nc2ccccc2[nH]1)c1cccs1,–,73.5% (active)
COc1ccc(-c2nnc(NC(=O)CS(=O)(=O)c3ccc(Cl)cc3)o2)c(OC)c1,inactive,–

Compound,outcome,inhibition
CCCN(CCc1ccccc1)C1CCc2c(O)cccc2C1 (stereo not given),inactive,–
CCN1CCN(c2nc(Nc3cc(OC)ccc3OC)nc(Nc3cc(OC)ccc3OC)n2)CC1,inactive,–
COc1ccc(Br)cc1/C=N/n1c(C)nnc1C,inactive,–
CN1CCN(C(=O)N2c3ccccc3CCc3ccccc32)CC1,inactive,–
CC(C)C(c1nnnn1CCc1ccccc1)N1CCN(C(=O)c2ccco2)CC1 (stereo not given),–,85.5% (active)
O=C(c1ccc(-n2cnnn2)cc1)N1CCN(C(c2ccccc2)c2ccccc2)CC1,–,71% (active)
COC(=O)c1ccccc1NC(=O)C1CCN(S(=O)(=O)c2cc(OC)ccc2OC)CC1,inactive,–
CCOc1ccc(/C(O)=C2/C(=O)C(=O)N(Cc3cccnc3)C2c2ccc(N(C)C)cc2)c(C)c1 (stereo not given),inactive,–
CSCCC(NC(=O)c1ccc(=O)n(C)n1)c1nc2ccccc2[nH]1 (stereo not given),inactive,–
COc1cc(CNCCN(C)C)ccc1OCc1c(F)cccc1Cl,inactive,–
CCCc1cc(=O)oc2c(C)c(O)c(CN3CCCCC3)cc12,inactive,–
CN1CCN(c2ccc([N+](=O)[O-])c(Sc3nc4ccccc4[nH]3)c2)CC1,inactive,–
N=c1n(CCc2ccccc2)c2ccccc2n1Cc1ccccc1F,inactive,–
CN(C)c1ccc(/C=C2\NC(=S)N(Cc3ccccc3)C2=O)cc1,inactive,–
Cc1c(CCOC(=O)CC23CC4CC(CC(C)(C4)C2)C3)sc[n+]1Cc1ccc([N+](=O)[O-])cc1,inactive,–
CCCCc1nc(NCCN)c(C#N)c2c1CSC(C)(C)C2,inactive,–
CCOC(=O)c1sc2nc(CSCC(=O)OCc3ccc(C(=O)OC)o3)[nH]c(=O)c2c1C,inactive,–
O=[N+]([O-])c1ccccc1Nc1ccc(O)cc1,inactive,–
CC(=O)c1cc(NC(=O)c2ccccc2)c(=O)oc1/C=C/N(C)C,–,196% (active)
CCC(C)NCCOCCOc1ccc(Br)cc1C (stereo not given),inactive,–
